Assay outcomes from PubChem.
IL-1B inflam inh: qHTS for Inhibitors of Inflammasome Signaling: IL-1-beta AlphaLISA Primary Screen. activity change, % at 57.5 µM. THP-1 LPS/ATP IL-1B secretion, AlphaLISA, 16 h; hits give low values. AID 743279, 2014. hit rate 4.7% among 360,000; in the data active = activity change below about -50%; inconclusive = mostly about -30% to -49%
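Secreted IL-1B measured by AlphaLISA bead assay after 16 h compound exposure of THP-1 cells; compounds (final up to 57.5 uM) added 1 h before LPS (250 ng/mL) and ATP (1.25 mM) stimulation; lower signal means less secretion.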
TDP1 cell CPT: qHTS for Inhibitors of human tyrosyl-DNA phosphodiesterase 1 (TDP1): qHTS in cells in presence of CPT. chicken DT40 Tdp1-/-;hTDP1 cells + 20 nM CPT, ATP luminescence, 48 h. Potency, µM (series often up to 46.2 µM), usual class: inhibitors. hit rate 12% among 420,000. AID 686979, 2013; note: nearly all actives have a fitted effect of over 55% in size
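Cell growth measured by CellTiter-Glo luminescence after a minimum 48 h, 37 C compound exposure with 20 nM CPT in Tdp1-knockout DT40 cells stably expressing hTDP1, seeded 400/well; qHTS titration format.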
ASM inhibitor: Inhibitors of Secretory Acid Sphingomyelinase (S-ASM): qHTS; placental ASM, HMU-PC fluorogenic substrate, 60 min; hit rate 0.006% among 340,000; Potency, µM (doses to about 57.5 µM), actives largely listed as inhibitors; Sphingomyelin phosphodiesterase (Homo sapiens), P17405
Target sequence (P17405 47-631 limits assumed): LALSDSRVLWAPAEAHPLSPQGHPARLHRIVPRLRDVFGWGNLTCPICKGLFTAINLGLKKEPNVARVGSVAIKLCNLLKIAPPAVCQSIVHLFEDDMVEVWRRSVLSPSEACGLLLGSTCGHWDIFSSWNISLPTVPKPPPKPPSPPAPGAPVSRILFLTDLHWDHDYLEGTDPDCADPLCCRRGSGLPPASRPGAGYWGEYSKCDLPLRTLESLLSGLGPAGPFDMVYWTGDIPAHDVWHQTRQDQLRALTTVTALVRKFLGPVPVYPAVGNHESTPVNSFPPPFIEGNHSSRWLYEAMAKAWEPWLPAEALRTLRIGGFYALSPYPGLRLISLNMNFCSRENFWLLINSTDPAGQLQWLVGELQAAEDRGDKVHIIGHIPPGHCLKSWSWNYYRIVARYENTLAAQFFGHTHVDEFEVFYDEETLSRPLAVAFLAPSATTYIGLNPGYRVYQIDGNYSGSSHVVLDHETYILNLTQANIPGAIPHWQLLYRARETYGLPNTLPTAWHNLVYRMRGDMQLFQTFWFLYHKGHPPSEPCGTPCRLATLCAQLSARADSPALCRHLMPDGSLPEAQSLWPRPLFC
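HMU-PC0 cleavage (9 uM final) by human placental ASM, 60 min at 37 °C following 10 min compound exposure at RT; stopped at pH 10, fluorescence Ex 386/Em 447 nm.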
TGFb SMAD3 inh: qHTS for Inhibitors of TGF-b | HepG2 CAGA-GFP TGF-b/SMAD3 reporter, GFP fluorescence, 18 h; TGF-beta stimulated, 500 pg/mL final | hit rate 1.2% among 410,000 | Potency, µM (top dose mostly 46.1 µM), actives largely listed as inhibitors | AID 588855, 2011; note: nearly all actives have a fitted effect of over 65% in size
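First, reporter cells (HEPG2 CAGA-GFP) rested 2 h at 37 degrees C. Next, compounds were pinned in and TGF-beta added to 500 pg/mL final. After 18 h, GFP was imaged per cell and summed per well.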
HepG2 tox: qHTS for Inhibitors of TGF-b: Cytotox Counterscreen; HepG2 CAGA-GFP viability, ATP luminescence, 18 h; Potency, µM (doses to about 46.1 µM), hits mostly cytotoxic; hit rate 0.76% among 410,000; AID 588856, 2011
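HepG2 CAGA-GFP cells (1000/well, DMEM with 1% FBS) received compound, then TGF-beta at 500 pg/mL final, and were incubated 18 hours at 37 degrees C. Viability was read by CellTiter-Glo luminescence. Media-only wells were set as complete cell-killing and DMSO as no toxicity.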
TDP1 cell noCPT: qHTS for Inhibitors of human tyrosyl-DNA phosphodiesterase 1 (TDP1): qHTS in cells in absence of CPT | Potency, µM (top dose mostly 46.2 µM), actives largely listed as inhibitors | DT40 Tdp1-/- hTDP1 cells, no CPT, ATP luminescence, 48 h | AID 686978, 2013 | hit rate 15% among 420,000; note: nearly all actives have a fitted effect of over 55% in size
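Growth kinetics read by CellTiter-Glo luminescence after ≥48 hr at 37 °C. Cells: DT40 Tdp1-/- stably carrying human TDP1, 400 per well, compound exposure in the absence of CPT (DMSO vehicle).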
Hits are given with their value; 0 = inactive; ? = inconclusive; - = no result shown. In the library only some 19% were active in any assay of this set; here they are far more common. Unless noted, calls come from the whole dose curve; as a rule, active = well fitted curve in the direction sought with a large enough effect; inconclusive = small, poorly fitted or top-dose-only effect, or another doubt; inactive = no such curve, though single readings can be large; an effect the other way counts as inactive or inconclusive.

SMILES | IL-1B inflam inh | TDP1 cell CPT | ASM inhibitor | TGFb SMAD3 inh | HepG2 tox | TDP1 cell noCPT
O=C(Cn1c(=O)n2nc(-c3cccc(F)c3)nc2c2ccccc21)N1CCN(c2ccc(F)cc2)CC1 | - | 0 | - | 0 | 0 | 0
Clc1ccc(/C=C/c2ccnc3ccccc23)c(Cl)c1 | - | 5.6µM | - | ? | 0 | 3.5µM
COc1cc(-c2nnc(SCCOc3ccc(C)c(Cl)c3)o2)cc(OC)c1OC | - | ? | - | 0 | 0 | ?
Cc1ccc2nc(N(CCCN(C)C)C(=O)c3cc4ccccc4oc3=O)sc2c1 | -51 | 0 | 0 | 0 | 0 | ?
Cc1ccc(/C=N/n2c(-c3ccc(Cl)cc3)n[nH]c2=S)s1 | 0 | ? | 0 | 0 | 0 | 16.4µM
Cc1noc(C)c1CN(C(=S)NC1CC1)c1ccccc1 | 0 | 0 | 0 | ? | 0 | 0
Cc1oc(-c2cccc(Cl)c2)nc1CSc1nncn2c1cc1occc12 | - | 0 | - | 0 | 0 | 0
Cc1cc2nc(-c3ccccc3)c(Cc3ccsc3)n2c(C)c1Br | 0 | 15µM | - | - | - | 15µM
Cc1ccc(C(=O)NCCNc2ccc(Cl)cc2[N+](=O)[O-])o1 | 0 | ? | 0 | 0 | 0 | 0
COc1ccccc1/C=N/NC(=O)CO | 0 | 0 | 0 | 0 | 0 | 0
c1coc(-c2nnc(-c3ccco3)nn2)c1 | -76.0 | 5.8µM | 0 | 0 | 0 | 11.6µM
O=C(COC(=O)c1cc(S(=O)(=O)N2CCOCC2)ccc1F)c1ccc[nH]1 | -62 | 0 | 0 | 0 | 0 | 0
COc1cccc(Nc2ncc3nc(CCc4ccccc4)c(=O)n(C[C@H]4CCCO4)c3n2)c1 | - | 0 | - | - | - | ?
Cc1ccc(C)n1-c1cccc(S(=O)(=O)N2CCOCC2)c1 | ? | 0 | 0 | 0 | 0 | ?
CC(C)(C)c1ccc(S(=O)(=O)Nc2cccc(C3OCCCO3)c2)cc1 | 0 | 15µM | 0 | 0 | 0 | 15µM
Cc1cccc(N2CCN(C(=O)c3ccc4nc(N5CCC(C)CC5)sc4c3)CC2)c1C | - | 20.6µM | - | 0 | 0 | 16.4µM
CN(CCC#N)C(=O)COC(=O)c1c2c(nc3ccccc13)/C(=C/c1ccco1)CC2 | -58.0 | ? | 0 | 0 | 0 | ?
O=P(O)(O)C(Sc1ccc(Cl)cc1)P(=O)(O)O | - | 0 | - | - | - | 0
COc1ccc(OC)c(S(=O)(=O)Nc2ccc3c(c2)C(=O)OC3)c1 | 0 | 11.6µM | 0 | 0 | 0 | 8.2µM
Cc1ccccc1C(=O)Nc1nnc(S(=O)(=O)N2CCc3ccccc32)s1 | - | 0 | - | ? | 0 | ?
O=C(CSc1nnc(-c2ccco2)c(-c2ccco2)n1)Nc1ccccc1 | -58 | ? | 0 | 0 | 0 | ?
Cc1sc2ncn(CC(=O)NCCCN3CCC(C)CC3)c(=O)c2c1S(=O)(=O)N1CCC(C)CC1 | 0 | 0 | 0 | 0 | 0 | 0
Cc1nc2ccc(NC(=O)Cc3ccsc3)cc2s1 | 0 | 16µM | 0 | ? | 0 | 13µM
CN(CC1CCN(CCc2cccc(C(F)(F)F)c2)CC1)C(=O)c1ccc(F)cc1 | ? | ? | 0 | 0 | 0 | ?
C[C@@H]1[C@H](c2ccccc2)OCCS(=O)(=O)N1Cc1ccccc1F | - | ? | - | 0 | 0 | 13µM
SMILES | IL-1B inflam inh | TDP1 cell CPT | ASM inhibitor | TGFb SMAD3 inh | HepG2 tox | TDP1 cell noCPT
CCC(OC(=O)c1nsc(Cl)c1Cl)C(=O)NCC1CCCO1 (stereo not drawn) | 0 | 0 | 0 | 0 | 0 | 0
CCC(CC)c1nnc(NC(=O)CN2C(=O)NC3(CCCC3)C2=O)s1 | 0 | 0 | 0 | 0 | 0 | 0
COc1ccc2c(COC(=O)c3ccc(C)c(S(=O)(=O)N4CCOCC4)c3)cc(=O)oc2c1 | 0 | ? | 0 | 0 | 0 | 16µM
CN(C)S(=O)(=O)N1CCN(CC(O)COc2ccc3cc(Br)ccc3c2)CC1 (stereo not drawn) | 0 | 14.6µM | 0 | 0 | 0 | 8.2µM
Cc1ccccc1C(=O)Nc1cccc(-c2ccc(N3CCOCC3)nn2)c1 | 0 | ? | 0 | 0 | 0 | ?
Cc1noc(/C=C/c2ccccn2)c1[N+](=O)[O-] | -51 | ? | 0 | 0 | 0 | 21µM
C=C(C)C1COc2cc3oc(=O)ccc3cc2O1 (stereo not drawn) | - | 0 | - | - | - | 0
CN(C)c1oc(-c2ccccc2)nc1C#N | 0 | 0 | 0 | 0 | 0 | 0
COc1ccc([N+](=O)[O-])cc1NC(=O)CCS(=O)(=O)c1ccc(Br)cc1 | 0 | 0 | 0 | 0 | 0 | 0
CC(=O)c1cccc(-n2nnnc2SCC(=O)Nc2ccccc2N2CCCCC2)c1 | 0 | ? | 0 | ? | 0 | 23.1µM
Cc1ccc(C(NC(=O)c2ccccc2)C(Cl)(Cl)Cl)cc1 (stereo not drawn) | 0 | 14.6µM | 0 | 0 | 0 | 20.6µM
Cc1ccc(C)c(N2CCN(S(=O)(=O)c3cc(-c4cc(C)no4)ccc3C)CC2)c1 | - | ? | - | ? | 0 | 16.4µM
COc1cccc(C(=O)NCCS(=O)(=O)NCc2ccccn2)c1 | 0 | 0 | 0 | 0 | 0 | 0
COc1ccc(-c2cc(C(=O)N3CCN(c4ccccc4OC)CC3)no2)cc1OC | 0 | 0 | 0 | 0 | 0 | 20.6µM
Nc1ccn([C@@H]2O[C@H](CO)[C@@H](OP(=O)(O)O)[C@H]2O)c(=O)n1 | - | 0 | - | - | - | 0
C[C@@H]1CC[C@@]2(O[C@@H](CCO)C[C@H](O)[C@H]2O)O1 | 0 | 0 | 0 | 0 | 0 | 0
COc1ccccc1CNC(=O)Nc1nc(C(N)CCc2ccccc2)cs1 (stereo not drawn) | ? | 18µM | - | ? | 13µM | 18µM
Cc1cccc(N2C(=O)CN(Cc3ccccc3)C2=S)c1 | 0 | 0 | 0 | 0 | 0 | 0
CCn1cc(C(=O)O)c(=O)c2cc(F)c(N3CCN(C(=O)Nc4ccccc4)CC3)cc21 | ? | 20.6µM | 0 | 0 | 0 | 23.1µM
CC(=O)c1cc2c(cc1NC(=O)c1cc(C)nn1-c1ccccc1)OCO2 | 0 | 5.2µM | 0 | 0 | 0 | 3.7µM
COc1ccc(-c2cc(C(F)(F)F)nc(SCCC(=O)N3CCCC3)n2)cc1 | -52 | ? | 0 | 0 | 0 | ?
O=C(COc1ccc(F)cc1)N(c1ccccn1)C1CCCCC1 | 0 | ? | 0 | 0 | 0 | ?
NC(CCc1ccccc1)c1csc(NC(=O)NCCc2ccccc2)n1 (stereo not drawn) | ? | 23µM | - | ? | 0 | ?
CN1/C(=C\C(=O)COC(=O)c2ccc(O)cc2)C(C)(C)c2ccccc21 | 0 | 14.6µM | 0 | ? | 0 | 16.4µM
